For one test, the target named is Albumin (Bos taurus) (UniProt P02769). The experiment in a line: bovine serum albumin binders on microarray, profiling panel, artefact control for SMM control protein annotation, biochemical, small-molecule microarray, Alexa647 label, 635/667 nm fluorescence (AID 1118).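 Further: score merges 667 nm emission intensity and signal-to-noise per printed compound spot.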 The following applies: BSA-A647 binding, fluorescence 635 nm, higher = more signal.
The nature of test [1]: small-molecule microarray binders of probe aXIP, primary screen, biochemical, NeuroSMM set, 635/667 nm fluorescence (AID 1119).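 Further: probe is the protein aXip251-270 applied at 1 µg/mL to compound-printed slides; binding of probe to printed compounds measured as 667 nm fluorescence plus signal to noise.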 As to conditions: higher = more signal, called active from +8 up or from −8 down.
Test [2] is described as follows: small-molecule binders of probe aNOTCH3, primary screen, biochemical, small-molecule microarray, 635/667 nm fluorescence (AID 1120).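 Further: probe is a biotin-tagged antibody raised against NOTCH3 rather than NOTCH3 protein; score merges spot fluorescence near 667 nm with spot signal to noise.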 As to conditions: higher = more signal.
Test [3] is described as follows: small-molecule binders of probe aNOTCH2, primary screen, biochemical, small-molecule microarray, 635/667 nm fluorescence (AID 1121).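 Further: score merges feature fluorescence read at 667 nm with its signal to noise.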 The following applies: higher = more signal.
Test [4] has as its target Carbonic anhydrase 2 (Homo sapiens) (UniProt P00918). The experiment in a line: CAII small-molecule binders, profiling panel, biochemical, small-molecule microarray, Alexa647-labelled CAII (AID 1122). As to conditions: CAII-A647 binding fluorescence, higher = more signal.
Test [5] can be described thus: COS7 lysate on small-molecule microarray, probe aHis, 635 nm (AID 1123).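 Further: z-score combines 667nm fluorescence intensity with signal-to-noise per printed compound spot.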 The following applies: COS7 cell lysate, fluorescence, higher = more signal.
Test [6] is described as follows: compound binding in COS7 lysate, probe aLAP1, primary screen, cell lysate, small-molecule microarray (AID 1124).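 Further: lysate comes from COS7 cells expressing LAP1 and is applied at 0.3 µg/mL; score merges spot fluorescence near 667 nm with signal-to-noise over triplicate slides.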 The following applies: probe aLAP1, fluorescence, higher = more signal.
Another test concerns Sam68 (KHDRBS1). The experiment in a line: Sam68 small-molecule binders, primary screen, biochemical, small-molecule microarray, 635 nm fluorescence (AID 1125).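 Further: score merges 667 nm channel intensity with signal to noise over triplicate slides.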 As to conditions: small-molecule microarray binding, higher = more signal.
Test [7] relates to Chordin-like protein 2 (CHRDL2). The experiment in a line: CHRDL2 small-molecule binders, primary screen, biochemical, small-molecule microarray, 635 nm fluorescence (AID 1126).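 Further: printed compound slides probed with Chrdl2 protein at 4 µg/mL for 1 h at 4 C; score merges 667 nm emission intensity with signal to noise over three replicate slides.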 As to conditions: small-molecule microarray binding, fluorescence 635 nm; higher = more signal.
Test [8] deals with Concanavalin-A (Canavalia ensiformis) (UniProt P02866). The experiment in a line: ConA small-molecule binders, primary screen, artefact control for SMM control protein annotation, biochemical, small-molecule microarray, Alexa647 label, 635 nm (AID 1127).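 Further: z combines 667 nm emission intensity with signal-to-noise across three replicate slides.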 The following applies: ConA-A647 binding fluorescence, higher = more signal.
Chain of Concanavalin-A (Canavalia ensiformis) (P02866 whole entry, looked up): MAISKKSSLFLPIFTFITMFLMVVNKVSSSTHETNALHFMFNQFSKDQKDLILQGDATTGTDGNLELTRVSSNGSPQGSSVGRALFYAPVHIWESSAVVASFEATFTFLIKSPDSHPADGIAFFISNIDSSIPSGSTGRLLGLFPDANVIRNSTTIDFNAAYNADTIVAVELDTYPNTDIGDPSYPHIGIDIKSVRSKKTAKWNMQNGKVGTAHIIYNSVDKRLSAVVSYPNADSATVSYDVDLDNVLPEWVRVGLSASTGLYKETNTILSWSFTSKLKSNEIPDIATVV

Molecules are shown by their SMILES. Calls of active or inactive are those of the source.

Among the data in PubChem BioAssay are composite z-score and composite Z-score values, retold here.

Chain of Albumin (Bos taurus) (P02769 whole entry, looked up): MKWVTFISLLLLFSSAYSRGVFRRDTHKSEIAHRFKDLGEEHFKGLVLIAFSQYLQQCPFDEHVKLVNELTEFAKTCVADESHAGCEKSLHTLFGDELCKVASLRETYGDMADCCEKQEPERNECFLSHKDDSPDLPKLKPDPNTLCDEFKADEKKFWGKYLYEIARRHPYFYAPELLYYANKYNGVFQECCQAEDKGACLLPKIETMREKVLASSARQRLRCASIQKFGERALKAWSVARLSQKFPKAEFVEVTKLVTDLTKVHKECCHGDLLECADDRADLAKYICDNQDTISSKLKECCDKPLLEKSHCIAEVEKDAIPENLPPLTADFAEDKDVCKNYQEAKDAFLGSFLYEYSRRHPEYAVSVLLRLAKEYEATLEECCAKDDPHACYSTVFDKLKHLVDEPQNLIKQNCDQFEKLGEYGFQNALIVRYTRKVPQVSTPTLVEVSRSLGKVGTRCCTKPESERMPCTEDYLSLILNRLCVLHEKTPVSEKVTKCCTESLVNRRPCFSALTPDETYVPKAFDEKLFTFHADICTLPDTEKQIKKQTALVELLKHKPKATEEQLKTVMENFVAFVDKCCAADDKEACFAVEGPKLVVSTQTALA

Regarding `CN(C)CCCC[C@@H]1NC(=O)[C@H]2C[C@@H](C(=O)NCCCCCNC(=O)CS)[C@@H](c3cccc(OCCO)c3)N2C1=O`, the composite z-score is 0.816 with Albumin (Bos taurus); -0.239 in [2]; -0.175 in [3]; 0.661 in test [4]; 1.67 in test [5]; 0.0827 in test [6]. The composite z-score in the test with Sam68 (KHDRBS1) stood at 1.03; in test [7], 0.651; in [8], 0.612. In addition, the composite Z-score in test [1] was -0.114 (inactive).
For the compound `C=CCNC(=O)[C@@H]1[C@H]2C(=O)O[C@H](c3ccccc3)[C@H](c3ccccc3)N2[C@H](c2ccc(OCCO)cc2)[C@@]12C(=O)Nc1ccc(C#Cc3ccc(OC)cc3)cc12`, the composite z-score with Albumin (Bos taurus) was 0.77; in [2] it was 0.102; in test [3], -0.0464; in test [4], 0.331; in test [5] it was 1.14; in [6] it was 0.606. Besides, the composite z-score is 1.3 in the test on Sam68 (KHDRBS1), 0.605 in test [7] and 1.13 in [8]. The composite Z-score in test [1] is 0.883 (inactive).
Take `COCCOC(=O)N1C(=O)[C@@]2(c3cc(C#Cc4ccc(OC)cc4)ccc31)[C@H](C(N)=O)[C@H]1C(=O)O[C@H](c3ccccc3)[C@H](c3ccccc3)N1[C@@H]2c1ccccc1OCCO`: the composite z-score was 0.73 in the test with Albumin (Bos taurus); 0.293 in [2]; 0.151 in [3]; 0.653 in test [4]; 2.54 in test [5]; 1.11 in [6]. Moreover, the composite z-score in the test with Sam68 (KHDRBS1) turned out to be 1.3; in test [7], 0.565; in [8] it was 1.17. Besides, in test [1], the composite Z-score was 0.611 (inactive).
`O=C1OCCC/C=C\[C@H]2OC34C=CCN(Cn5nnc6ccccc65)C(=O)[C@H]3N(CCO)C(=O)[C@@H]4C12` (stereo not given in full): the composite z-score in the test with Albumin (Bos taurus) is 0.926; in [2], 0.0004; in test [3] it was -0.0073; in test [4] it was 0.987; in test [5], 0.207; in test [6], 0.136. Moreover, the composite z-score was -0.642 in the test on Sam68 (KHDRBS1), -1.89 in test [7] and 0.216 in test [8]. Moreover, in [1], the composite Z-score was 0.605 (inactive).
As to `COC(=O)[C@@]1(Cc2ccc(OC)cc2)[C@H]2c3cc(C(=O)N(C)C)n(CCN4CNCC4=O)c3C[C@H]2CN1C(=O)c1ccccc1`, the composite z-score in the test with Albumin (Bos taurus) came out at 0.854; in test [2], 0.0539; in [3], 0.0228; in test [4] it was 0.879; in test [5], 0.287; in [6], 0.898. The composite z-score in the test on Sam68 (KHDRBS1) is -0.668; in [7] it was -0.386; in test [8] it was -0.61. The composite Z-score in test [1] was -0.704 (inactive).
As for `C=CCOC(=O)[C@H]1[C@@H]2C(=O)O[C@@H](c3ccccc3)[C@@H](c3ccccc3)N2[C@@H](c2ccc(OCCOC(=O)[C@H]3C[C@H]4C(=O)N5CCC[C@H]5C(=O)N4[C@H]3c3ccc(O)cc3)cc2)[C@]12C(=O)Nc1ccccc12`, the composite z-score with Albumin (Bos taurus) was -1.36; in test [2], 0.141; in [3], -0.0928; in test [4], 0.576; in test [5] it was 2.25; in [6], 0.793. In addition, the composite z-score in the test on Sam68 (KHDRBS1) came to 1.32; in [7], 1.25; in [8] it was 1.11. Besides, the composite Z-score in [1] is 0.171 (inactive).
For the compound `CN1C(=O)C2C=CC(C(O)c3ccc(I)cc3)N(N3CCCCC3)C2C1=O` (stereo not given), the composite z-score with Albumin (Bos taurus) came out at 0.999; in [2], 0.748; in test [3], 0.0196; in test [4], 0.608; in test [5], 2.85; in test [6], 0.879. Further, the composite z-score in the test with Sam68 (KHDRBS1) was 1.32; in test [7], -0.119; in [8] it was 1.15. The composite Z-score in test [1] was 0.891 (inactive).
Consider `[N-]=[N+]=NCc1ccccc1C[C@]1(C(=O)O)N=C(c2ccc(OCCCO)cc2)O[C@H]1c1ccccc1N=[N+]=[N-]`, for which the composite z-score with Albumin (Bos taurus) was 0.82; in test [2], 0.238; in test [3] it was 0.0755; in test [4], 0.55; in [5] it was 2.64; in test [6], 0.571. The results for the composite z-score (in the test with Sam68 (KHDRBS1); in test [7]; in test [8]) were 1.32, -0.958 and 1.05, respectively. Also, the composite Z-score in [1] was -0.17 (inactive).
Turning to `COC(=O)c1c(CC[C@@H](CO)NC(=O)N[C@@H](C)Cn2cc(C3(O)CCCCC3)nn2)oc(C(C)=O)c1C(=O)OC`, the composite z-score in the test with Albumin (Bos taurus) is 0.0745; in test [2], 0.0596; in test [3], -0.0466; in test [4], 0.421; in test [5], 0.377; in test [6], -0.0869. In addition, the figures for the composite z-score (in the test with Sam68 (KHDRBS1); in test [7]; in [8]) were 1.29, 1.02 and 1.02, respectively. Also, the composite Z-score in [1] was 0.502 (inactive).
Consider `O=C1OCCC/C=C\[C@H]2OC34C=CCN(Cn5nnc6ccccc65)C(=O)[C@H]3N(CCCCCCO)C(=O)[C@@H]4C12` (stereo not given in full), for which the composite z-score in the test with Albumin (Bos taurus) was -0.265; in test [2], -0.262; in test [3], -0.101; in test [4], 0.652; in [5] it was 2.13; in test [6], -0.368. For the same compound, the composite z-score with Sam68 (KHDRBS1) was 0.839; in [7], -1.25; in test [8], -0.472. The composite Z-score in test [1] was 0.236 (inactive).
On to `O=C1C2C=CC(C(O)C3CCCCC3)N(Nc3ccc([N+](=O)[O-])cc3)C2C(=O)N1c1ccccc1` (stereo not given), for which the composite z-score was 0.674 in the test with Albumin (Bos taurus); -0.366 in test [2]; -0.197 in test [3]; 0.57 in [4]; 2.53 in test [5]; 0.499 in test [6]. In addition, the composite z-score was 1.29 in the test on Sam68 (KHDRBS1), -1.2 in test [7] and 0.909 in test [8]. Besides, in test [1], the composite Z-score is -0.0746 (inactive).
In the case of `CCC(CC)C(O)C1C=CC2C(=O)N(C)C(=O)C2N1Nc1ccccc1` (stereo not given), the composite z-score in the test with Albumin (Bos taurus) was 0.333; in test [2], 0.149; in test [3], -0.05; in test [4], 0.652; in test [5] it was 2.5; in test [6], 0.515. Also, the figures for the composite z-score (in the test with Sam68 (KHDRBS1); in test [7]; in test [8]) were 1.07, -0.237 and 1.2, respectively. Besides, the composite Z-score in test [1] is -0.574 (inactive).
Regarding `COCCn1c(C(=O)N2CCCC2)cc2c1C[C@H]1CN(C(=O)c3ccccc3)[C@@](Cc3ccc(F)cc3)(C(=O)OC)[C@@H]21`, the composite z-score with Albumin (Bos taurus) is 1.02; in [2], 0.309; in [3] it was 0.11; in test [4], 0.827; in test [5], 2.96; in [6], 0.406. The composite z-score is 1.32 with Sam68 (KHDRBS1), -0.364 in [7] and 1 in [8]. The composite Z-score in test [1] was 2 (inactive).
Consider `COC(=O)[C@@]1(Cc2ccc(F)cc2)[C@H]2c3cc(C(=O)N(C)C)n(Cc4nc5ccccc5[nH]4)c3C[C@H]2CN1C(=O)c1ccccc1`, for which the composite z-score stood at 1.05 in the test with Albumin (Bos taurus); 0.392 in [2]; 0.0274 in test [3]; 0.824 in test [4]; 3.03 in [5]; 0.35 in test [6]. The composite z-score was 0.651 in the test on Sam68 (KHDRBS1), -0.41 in test [7] and 0.683 in test [8]. Further, in test [1], the composite Z-score was 0.0895 (inactive).
For `CN(C)CCCNC(=O)[C@@]1(c2ccc([N+](=O)[O-])cc2)CC(=O)N(C2CCCCC2)[C@@H]1c1ccc(CO)cc1I`, the composite z-score with Albumin (Bos taurus) is -0.13; in [2], -0.128; in test [3], -0.124; in test [4], 0.397; in test [5], 1.7; in [6] it was 0.742. The figures for the composite z-score (in the test on Sam68 (KHDRBS1); in test [7]; in test [8]) were 1.34, 0.096 and 1.15, respectively. For the same compound, the composite Z-score in [1] was -0.75 (inactive).
For `COc1ccc(COC2OC[C@]3(C)[C@H]4C5=C(CN3C(=O)OC(C)(C)C)[C@H](C)C(CO)C(CO)C5CC[C@@H]24)cc1` (stereo not given in full), the composite z-score in the test with Albumin (Bos taurus) was 0.73; in [2] it was 0.339; in [3], 0.191; in [4] it was 0.513; in [5], 0.814; in [6], 0.846. Moreover, the composite z-score in the test with Sam68 (KHDRBS1) is 0.567; in test [7], -0.888; in test [8], 0.927. In test [1], the composite Z-score was 0.086 (inactive).
